Measurements published in PubChem BioAssay AID504332 (National Center for Advancing Translational Sciences (NCATS), 2011).
Hit rate of the full screen: of about 350,000 compounds, about 31,000 (8.9%) were called active. Not shown: some 15% with an inconclusive outcome. The call rests on the fitted dose curve; in most records, active means well fitted inhibition curve with a large enough effect; inconclusive means small, poorly fitted or top-dose-only effect; inactive means no such curve, though single readings can be large or run the other way. For the sample, actives were picked, then their nearest neighbours and some compounds at random.

What follows are compounds tested against Histone-lysine N-methyltransferase EHMT2 (Homo sapiens) (UniProt Q96KQ7) (assay: qHTS Assay for Inhibitors of Histone Lysine Methyltransferase G9a). Settings: G9a H3K9 monomethylation, AlphaScreen, 2 h; series mostly up to 59 µM; activity, negative = inhibition: at the top concentration.
Chain of Histone-lysine N-methyltransferase EHMT2 (Homo sapiens) (Q96KQ7 913-1193 limits assumed): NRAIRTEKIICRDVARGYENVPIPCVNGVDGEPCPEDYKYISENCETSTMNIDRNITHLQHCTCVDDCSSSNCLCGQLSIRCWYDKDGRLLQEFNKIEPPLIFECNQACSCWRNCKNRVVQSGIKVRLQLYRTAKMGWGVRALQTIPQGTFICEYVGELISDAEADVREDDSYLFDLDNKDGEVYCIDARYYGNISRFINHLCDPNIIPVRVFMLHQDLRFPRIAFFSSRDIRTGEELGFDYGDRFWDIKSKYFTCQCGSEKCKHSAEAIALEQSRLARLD
Method in brief: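 G9a (20 nM) preincubated 15 min RT with compounds, then 500 nM biotinylated H3K9 peptide and 20 uM SAM added; 2 h RT reaction. Monomethyl-H3K9 product detected by AlphaScreen with anti-H3K9me1 antibody, streptavidin donor and anti-rabbit IgG acceptor beads.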
Further: nearly all actives have a fitted effect of over 75% in size.
On the % scale 0 is the no-effect control and ±100 the full control effect; potency means the concentration at half of the fitted maximal effect.

activity, negative = inhibition, inactive:
Cc1cc(C)cc(NC(=O)Cc2csc(C)n2)c1 10.3%
CC(O)COc1ccccc1 (configuration not stated) 25.5%
COCCCNC(=S)NCCNc1nc2cc(C)c(C)cc2cc1C#N 20%
COc1ccc(CCN(C(=O)COc2ccccc2)c2nc(-c3ccccc3)cs2)cc1OC -1.75%
CCOc1ccc(S(=O)(=O)NCCSc2ccccc2)cc1 52.1% [at 102 µM]
COc1ccc(CCNc2ncnc3onc(-c4ccc(Cl)cc4)c23)c(OC)c1 5.46%
COC(=O)c1cc(-c2cccs2)nc2ccccc12 17% [at 2.33 µM]
Cc1ccc(C(c2nnnn2C(C)(C)C)N2CCc3ccccc3C2)cc1 (configuration not stated) -10.6%
CN(C)c1ccnc2sc3c(=O)n(Cc4ccccc4)cnc3c12 26.4% [at 0.501 µM]
CCOC(=O)c1ccc(NC(=O)Cn2c(=O)cc(C)c3c(C)nn(-c4cccc(F)c4)c32)cc1 11.2%
COc1ccc(Nc2ncnc3ccc(Br)cc23)c(OC)c1 29.9% [at 102 µM]
Cc1ccc(C)c(S(=O)(=O)c2nnn3c2nc(N2CCOCC2)c2sccc23)c1 13.3%
COc1ccc(C2=NN(C(=O)CSc3nnnn3C)C(c3ccco3)C2)cc1 (configuration not stated) -3.31%
O=C(c1ccc(Cl)cc1)n1nc(-c2cccnc2)nc1NCc1ccc(F)cc1 8.04%
CCN(CC)c1ccc(NC(=O)CN2C(=O)NC3(CCc4ccccc43)C2=O)cc1 (configuration not stated) 79.1% [at 12.7 µM]
O=C(Nc1ccon1)c1nc[nH]c1C(=O)NCc1ccccc1 4.11% [at 0.501 µM]
COC(=O)c1ccc(/C=N\n2c(C)nnc2C)cc1 -23%
O=C(C1CCCO1)N1CCC(c2nc3ccccc3[nH]2)CC1 (configuration not stated) -28.9% [at 12.7 µM]
COc1ccc(C)cc1NC(=O)CCCN1C(=O)NC(C)(C)C1=O 20.4% [at 2.33 µM]
Cc1ccc(CN(C)CC(=O)Nc2cccc([N+](=O)[O-])c2)o1 -40.5% [at 102 µM]
CCOCCCNC(=O)c1ccc2nc(CCc3ccccc3)oc2c1 -2.67%
CCN(C(=O)CSc1ncnc2c1cnn2-c1ccccc1)C1CCS(=O)(=O)C1 (configuration not stated) 7.57% [at 0.501 µM]
Cc1ccc(CCNC(=O)c2ccc3c(c2)nc2n3CCC(C)C2)cc1 (configuration not stated) 7.37%
CC(C)NC(=S)N1CCN(S(C)(=O)=O)CC1 11.9%
Cc1nnc(C)n1-c1ccc(C(=O)Nc2cccc(Br)c2)cc1 -0.406%
Brc1ccc(CN2CC[C@H]3C=CCc4cccc(c43)C2)cc1 12.2% [at 2.33 µM]

Potency, active:
O=S(=O)(O)c1nc2ccccc2n1Cc1ccc(Cl)cc1 50.1 µM
S=c1[nH]nc(-c2ccccc2)n1/N=C/c1c[nH]c2ccccc12 1.58 µM
O=C1c2ccccc2C(=O)N1CCC(O)C[N+](=O)[O-] (configuration not stated) 31.6 µM
Cc1ccc(C(=O)Nc2sc(Cc3ccc4c(c3)OCO4)c(C)c2C(N)=O)cc1 50.1 µM
COc1ccc(Cl)cc1S(=O)(=O)N1CCN(CC(=O)C(C)(C)C)CC1 44.7 µM
CN(C)CCN(C(=O)C1CCCCC1)c1nc2cc3c(cc2s1)OCO3 70.8 µM
